HEK cytotox – kills HEK 293 cells; HEK 293 viability, ATP luminescence (CellTiter-Glo), 48-72 h; Potency, µM (top dose mostly 115 µM), inactives show at the highest dose activity change, negative = cytotoxicity, usual class: inhibitors; 6.6% of 94,000 active; AID 1345083; also: nearly all actives have a fitted effect of over 60% in size
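qHTS cytotoxicity; HEK 293, 250 cells/well; compound pinned; 48 or 72 hr, 37 degree Celsius, 5% CO2, 95% humidity; CellTiter-Glo, 10 min RT; luminescence (ATP).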
3T3 cytotox – kills NIH 3T3 cells; NIH 3T3 viability, CellTiter-Glo ATP luminescence, 48-72 h; Potency, µM (doses to about 96.7 µM), without a hit: at the highest dose activity change, negative = cytotoxicity, most hits filed as inhibitors; 4.3% of 94,000 active; AID 1345082; also: nearly all actives have a fitted effect of over 55% in size
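Mouse fibroblast NIH 3T3 cells, 400 per well, received compound via pintool and were incubated for 48 or 72 hr prior to CellTiter-Glo ATP luminescence measurement.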
GPT2 inhibitor – inhibitors of human GPT2 alanine aminotransferase; Q8TD30; Recombinant GPT2, coupled pyruvate oxidase/HRP Amplex Red fluorescence; Potency, µM (top dose mostly 57.7 µM), without a hit: at the highest dose activity change, negative = inhibition, most hits filed as inhibitors; 0.25% of 100,000 active; AID 1671188; also: nearly all actives have a fitted effect of over 60% in size
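Fluorescence of coupled pyruvate oxidase/HRP/Amplex Red system (50uM Amplex, 30 min, dark) reports pyruvate formed by GPT2. Enzyme reaction: 10ng/uL GPT2, 2mM L-alanine, 250uM a-KG, 30 min room temperature, pH 7.5; 50uM AOA control.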
hNpr1 antagonist – blocks ANP-stimulated signaling of human Npr1 receptor; AID 1347048; 1.6% of 76,000 active; P16066; Potency, µM (titrated, usually from 46.3 µM), inactives show top-dose activity change, negative = inhibition, actives largely listed as inhibitors; HEK293 hNpr1 GloSensor cGMP, ANP-stimulated luminescence; calls by dose curve; also: nearly all actives have a fitted effect of over 60% in size
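Compound pre-incubated 30 min at room temperature on GloSensor-loaded HEK293 cells stably carrying hNpr1 and the pGS-40F cGMP biosensor. Stimulation uses hNppA at 0.1 nM final; luminescence is taken at baseline and 20 min post-agonist.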
FLuc inh – Photinus pyralis luciferase inhibition; P08659; purified P. pyralis luciferase, luminescence, biochemical; Potency, µM (doses to about 115 µM), usual class: inhibitors; 2.5% of 76,000 active; AID 1347043; also: nearly all actives have a fitted effect of over 65% in size
Target sequence (P08659 whole entry, looked up): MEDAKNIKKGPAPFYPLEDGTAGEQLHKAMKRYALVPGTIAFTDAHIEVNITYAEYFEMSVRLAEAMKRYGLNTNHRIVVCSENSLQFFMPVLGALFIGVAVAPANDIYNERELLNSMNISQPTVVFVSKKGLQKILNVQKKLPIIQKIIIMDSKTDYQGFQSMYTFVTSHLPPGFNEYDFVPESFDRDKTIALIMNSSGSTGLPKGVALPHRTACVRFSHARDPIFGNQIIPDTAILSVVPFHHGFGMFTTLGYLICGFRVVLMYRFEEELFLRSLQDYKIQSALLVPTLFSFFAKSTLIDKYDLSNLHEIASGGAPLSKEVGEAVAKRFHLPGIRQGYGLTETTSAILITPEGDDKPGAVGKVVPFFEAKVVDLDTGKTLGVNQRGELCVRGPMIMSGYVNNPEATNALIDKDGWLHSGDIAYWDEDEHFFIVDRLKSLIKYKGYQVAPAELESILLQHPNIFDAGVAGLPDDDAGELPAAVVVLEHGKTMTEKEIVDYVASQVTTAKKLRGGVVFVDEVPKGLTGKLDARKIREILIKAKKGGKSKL
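Purified P. pyralis luciferase (10nM final) in 50mM Tris acetate pH 7.5, 10mM Mg acetate, 0.01% Tween-20, 0.05% BSA with 10uM D-luciferin and 10uM ATP. Compounds titrated qHTS. Luminescence imaged on CCD.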
Numbers without * were called inactive; i = inactive; ? = inconclusive; nt = no result shown; ! = repeats disagree; [ ] = another dose, or the depositor's remark. Rows were chosen to be rich in hits. Some 10% of all compounds tested hit in one or more screens of this group. Unless noted, calls follow the shape of the dose curve; as a rule, active = well fitted curve in the direction sought with a large enough effect; inconclusive = small, poorly fitted or top-dose-only effect, or another doubt; inactive = no such curve, though single readings can be large; an effect the other way counts as inactive or inconclusive. % is scaled to controls: 0 for no effect and ±100 for the full control effect; potency is read from the fitted curve at half-maximal effect.

SMILES	HEK cytotox	3T3 cytotox	GPT2 inhibitor	hNpr1 antagonist	FLuc inh
CC(C)c1cccc(NC(=O)Cn2cccc2-c2nc(-c3ccc4c(c3)OCO4)no2)c1	?	28.2µM*	2.9%	-3.4%	i
O=C(COc1ccc(F)cc1)NCC1Cn2cccc2CN1Cc1ccccc1 (centres undefined)	?	?	3.9%	-0.8%	i
COc1cccc(CCNC(=O)c2c(C)noc2-c2cc(OC)cc(OC)c2)c1	?	?	-4.1%	-15.0%	i
Cc1cccc(C(C(=O)N2CCC(CCn3ccnc3C)CC2)N(C)C)c1 (centres undefined)	?	?	i	-0.9%	i
COc1ccccc1CNC(=O)C1CCCN(c2nccc(Nc3ccccc3OC)n2)C1 (centres undefined)	?	35.5µM*	i	nt	nt
COCCN1C(=O)c2ccccc2C(C(=O)Nc2nc3ccccc3s2)C12CCCCC2 (centres undefined)	?	44.7µM*	i	-16.4%	?
COCCOCc1nc(C2CCN(S(=O)(=O)c3ccc(F)c(C)c3)C2)no1 (centres undefined)	-28.9%	-26.9%	i	nt	nt
Cc1ccc(C)c(Cn2ccn3nc4c(c3c2=O)CCCC4)c1	39.8µM*	?	i	-1.1%	i
O=c1cc(-c2ccc(O)cc2)oc2cc(O)cc(O)c12	nt	nt	i	nt	nt
COc1ccccc1-c1cc2c(ccn2C)c(C(=O)NCCc2cnc[nH]2)n1	?	?	3.4%[88.5 µM]	-2.3%[70.6 µM]	i
CSc1cccc(NC(=O)Nc2cccc(-c3ccc(N4CCCC4)nn3)c2)c1	?	?	-7.8%	-30.3%	1.78µM*
COc1cccc(C(=O)N2CCC(c3n[nH]c(=O)n3-c3ccc(C)cc3)CC2)c1	-5.5%	35.5µM*	i	3.0%	i
CCC(=O)N1CCN(c2nc3c(s2)CC(C(=O)NCC(C)C)CC3)CC1 (centres undefined)	?	-17.6%	-0.4%	-17.9%	i
Cc1ccc(C(=O)N2CCCC2c2nc(CCOCC3CC3)no2)cn1 (centres undefined)	i	2.7%	i	3.1%	i
O=C(NCc1ccccc1)C1CCCN(C2CCN(C(=O)C3CCC3)CC2)C1 (centres undefined)	-1.7%	i	i	15.7%	i
COCCN1C(=O)c2ccccc2C(C(=O)Nc2nnc(COC)s2)C12CCCCC2 (centres undefined)	-9.2%	?	-2.6%	-3.6%	i
CCc1ccc(NC(=O)C2CCN(C(=O)c3ncn4c3COC(c3ccc(F)cc3)C4)CC2)cc1 (centres undefined)	-2.4%	i	-6.4%	1.8%	?
COc1ccccc1NC(=O)CC1CCCN(c2cnn(CC3CC3)c(=O)c2)C1 (centres undefined)	1.3%	35.5µM*	-6.1%	-20.4%	i
COc1ccccc1-c1cc(C(=O)NC2CCCCC2)nn2cnnc12	?	-8.8%	4.8%	nt	nt
COCCN(C)C(=O)c1cn(C2CN(C(=O)Nc3ccccc3F)C2)nn1	-2.5%	-15.0%	-9.2%	nt	nt
O=C(OCc1ccccc1)N1CCC(Oc2cnc3c(ccn3-c3cncnc3)c2)CC1	79.4µM*	?	-4.0%[88.5 µM]	?	i
CCOc1ccccc1NC(=O)Cn1cccc1-c1nc(-c2ccc(F)cc2)no1	?	?	i	?	i
c1ccc(CCCCn2ccnc2-c2cc3n(n2)CCCNC3)cc1	-28.8%	?	-0.9%	0.0%	i
CC(=O)Nc1ccc(NC[C@@H]2C=C(C)[C@H](Cc3nnc(C)o3)C[C@H]2C(C)C)cn1	112µM*	-14.0%[174 µM]	i	-0.6%[70.6 µM]	i
O=C(C[C@@H]1CCNC[C@@H]1Cc1cc(-c2ccccc2)on1)NC1CC1	-0.1%[172 µM]	-19.5%[174 µM]	0.0%[88.5 µM]	5.5%[70.6 µM]	i
SMILES	HEK cytotox	3T3 cytotox	GPT2 inhibitor	hNpr1 antagonist	FLuc inh
C=CCN(C)C(=O)C[C@@H]1c2nc(NC(=O)Cc3ccc(OC)cc3)sc2C[C@@H]2[C@](C)(CO)[C@H](O)CC[C@]21C	?	?	1.9%	-9.4%	i
O=C(NC1CCN(Cc2cccc(-c3ccc(F)c(F)c3)c2)CC1)c1ccc(Cl)nc1	?	25.1µM*	nt	nt	nt
Cn1ccc2c(C(=O)NCC3CCC(=O)N3)nc(-c3ccccc3O)cc21 (centres undefined)	?	39.8µM*	1.4%[88.5 µM]	0.2%[70.6 µM]	i
O=C1Nc2ccc(-c3cccc(C(F)(F)F)c3)cc2C(=O)N2CCN(C(=O)NC3CCCCC3)C[C@H]12	35.5µM*	?	1.0%	0.5%	i
O=C(NCc1cc(F)cc(F)c1)C1(c2ccc(Cl)cc2)CCOCC1	?	?	0.0%	nt	nt
Cc1ccc(C(=O)N2CCN(C(=O)c3nc4cccnc4n(CC(C)C)c3=O)CC2)cc1	i	4.2%	0.2%	nt	nt
O=C(NC1CCCCC1)O[C@@H]1CO[C@H]2[C@@H]1OC[C@@H]2n1nnnc1Sc1ncccn1	-11.0%[172 µM]	-7.7%[174 µM]	i	6.2%[70.6 µM]	i
Cc1ccccc1CN1Cc2nc(-c3ccsc3)ccc2OCC1=O	89.1µM*	?	-25.4%[88.5 µM]	-18.0%[70.6 µM]	i
COc1ccc(-c2cc(C[C@@H]3CC[C@H](O)[C@@H](CNCc4cccc(OC)c4)O3)no2)cc1	?	?	-2.1%	?	?
CCCNC(=O)CCC1CCN(C(=O)c2ccccc2F)CC1	-16.1%	3.9%	1.8%	-6.8%	39.8µM*
Cc1ccc(-c2ccccc2CN2CCC(C(=O)NCC3CC3)CC2)cc1Cl	35.5µM*	?	nt	nt	nt
COc1ncc(-c2ccc3ncn(C4CC4)c(=O)c3n2)cn1	i	?	-2.5%[88.5 µM]	3.6%[70.6 µM]	?
Cc1cnc(CCNC(=O)c2nccn2C)n1Cc1ccccc1	?	-31.8%	4.3%	nt	nt
c1ccc(-c2nc3c(c(NCC4OCCc5ccccc54)n2)CCNCC3)nc1 (centres undefined)	?	79.4µM*	1.1%	4.1%	i
O=C1NCCCN1C1CCN([S+](=O)([O-])c2cccc(C(F)(F)F)c2)CC1	-12.8%	-12.4%	i	-9.4%	i
O=C(NCc1ccccc1F)c1ccc2c(c1)CN(Cc1ccccc1F)CCO2	44.7µM*	?	-8.3%	nt	nt
Cc1noc(C)c1-c1cc2c(cc(C)n2CCN(C)C)c(-c2ccccc2O)n1	44.7µM*	31.6µM*	-8.9%[88.5 µM]	0.5%[70.6 µM]	i
COCCNC(=O)c1cccc(-c2ccc(OC)nn2)c1	-14.0%[172 µM]	-23.0%[138 µM]	nt	nt	nt

High-throughput results (PubChem)
